# The source made the active and inactive calls. How the source made its calls: active means hit-call score of the fitted dose curve at least 0.9, where 1 is the maximum; inactive means score below 0.9.
# Assays:
# [1] = read-out: Matrix Metallopeptidase 1 (MMP1), MMP1 (gene 4312); test: BSK_hDFCGF_MMP1: BioMAP Diversity Plus: hDFCGF Assay for Matrix Metallopeptidase 1 (MMP1) Biomarker Activity (AID 2283064); details: primary human foreskin fibroblasts; actives raise or lower the signal
# In short: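 Human foreskin fibroblasts exposed to chemical for 24 h; MMP1 detected by ELISA, with DMSO as baseline for bidirectional fitting.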
# [2] = read-out: Vascular cell adhesion molecule 1 (VCAM1), VCAM1 (gene 7412); test: BSK_hDFCGF_VCAM1: BioMAP Diversity Plus: hDFCGF Assay for Vascular cell adhesion molecule 1 (VCAM1) Biomarker Activity (AID 2283065); details: primary human foreskin fibroblasts; actives raise or lower the signal;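 further: VCAM-1 protein level quantified by ELISA after 24 h chemical exposure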
# In short: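 Cells are dosed, cultured for 24 h, then VCAM-1 is quantified by ELISA; signal increases and decreases are both fitted relative to DMSO.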
# [3] = read-out: Plasminogen activator inhibitor-1 (PAI1), SERPINE1 (gene 5054); test: BSK_hDFCGF_PAI1: BioMAP Diversity Plus: hDFCGF Assay for Plasminogen activator inhibitor-1 (PAI1) Biomarker Activity (AID 2283066); details: primary human foreskin fibroblasts; actives raise or lower the signal
# In short: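 Fibroblasts from human foreskin were treated with test chemical. After 24 h, PAI-1 was measured by ELISA. Activity was fitted in both directions relative to DMSO.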
# [4] = read-out: Intercellular Adhesion Molecule 1 (ICAM1), ICAM1 (gene 3383); test: BSK_KF3CT_ICAM1: BioMAP Diversity Plus: KF3CT Assay for Intercellular Adhesion Molecule 1 (ICAM1) Biomarker Activity (AID 2283067); details: primary human keratinocytes with fibroblasts; actives raise or lower the signal
# In short: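 Dose the keratinocyte/fibroblast co-culture, wait 24 h, measure ICAM-1 by ELISA, then fit increases or decreases against DMSO. Cytotoxicity is checked in parallel cultures by SRB total-protein staining.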
# [5] = read-out: Interferon-gamma inducible Protein 10 (IP10), CXCL10 (gene 3627); test: BSK_KF3CT_IP10: BioMAP Diversity Plus: KF3CT Assay for Interferon-gamma inducible Protein 10 (IP10) Biomarker Activity (AID 2283068); details: primary human keratinocytes with fibroblasts; actives raise or lower the signal
# In short: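 In a primary skin co-culture of keratinocytes and fibroblasts, IP-10 is quantified by ELISA at 24 h after dosing. SRB staining of parallel wells monitors overt toxicity. Curves are fitted both directions against DMSO.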
# [6] = BSK_KF3CT_SRB: Viability Assessment in the BioMAP Diversity Plus: KF3CT Assay (AID 2283069); details: primary human keratinocytes with fibroblasts;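 further: fitted for both signal gain and loss against DMSO baseline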
# In short: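 Overt cytotoxicity is assessed as total protein by sulforhodamine B staining in parallel human skin co-cultures at 24 h after dosing. DMSO serves as negative control and baseline.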
# [7] = read-out: Interleukin-1 alpha (IL1a), IL1A (gene 3552); test: BSK_KF3CT_IL1a: BioMAP Diversity Plus: KF3CT Assay for Interleukin-1 alpha (IL1a) Biomarker Activity (AID 2283070); details: primary human keratinocytes with fibroblasts; actives raise or lower the signal
# In short: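 Readout is IL-1a level by ELISA, compared bidirectionally with DMSO as baseline. Cells: human keratinocytes co-cultured with foreskin fibroblasts, harvested 24 h post-dose.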
# [8] = read-out: TIMP metallopeptidase inhibitor 2 (TIMP2), TIMP2 (gene 7077); test: BSK_KF3CT_TIMP2: BioMAP Diversity Plus: KF3CT Assay for TIMP metallopeptidase inhibitor 2 (TIMP2) Biomarker Activity (AID 2283071); details: primary human keratinocytes with fibroblasts; actives raise or lower the signal
# In short: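 Chemicals were dosed onto human skin primary co-cultures of keratinocytes and foreskin fibroblasts, and TIMP-2 was measured by ELISA after 24 hours. Activity in either direction was fitted relative to DMSO.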
# [9] = read-out: Transforming growth factor beta 1 (TGFb1), TGFB1 (gene 7040); test: BSK_KF3CT_TGFb1: BioMAP Diversity Plus: KF3CT Assay for Transforming growth factor beta 1 (TGFb1) Biomarker Activity (AID 2283072); details: primary human keratinocytes with fibroblasts; actives raise or lower the signal
# In short: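 KF3CT co-culture (keratinocytes + fibroblasts), 24 h exposure → TGF-b1 ELISA → bidirectional fit, DMSO = baseline. Parallel SRB total-protein staining (0.1% SRB, 10% TCA fixation, 560 nm) for cytotoxicity.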
# [10] = read-out: C-C motif chemokine 2 (Homo sapiens) (UniProt P13500); test: BSK_KF3CT_MCP1: BioMAP Diversity Plus: KF3CT Assay for Monocyte Chemoattractant Protein 1 (MCP1/CCL2) Biomarker Activity (AID 2283073); details: primary human keratinocytes with fibroblasts; actives raise or lower the signal
# In short: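 Keratinocytes and foreskin fibroblasts were co-cultured, dosed with chemical, and sampled 24 h later. MCP-1 was quantified by ELISA, and the endpoint was analyzed with bidirectional fitting using DMSO as negative control.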
# [11] = read-out: Matrix Metallopeptidase 9 (MMP9), MMP9 (gene 4318); test: BSK_KF3CT_MMP9: BioMAP Diversity Plus: KF3CT Assay for Matrix Metallopeptidase 9 (MMP9) Biomarker Activity (AID 2283074); details: primary human keratinocytes with fibroblasts; actives raise or lower the signal;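 further: MMP9 protein level quantified by ELISA in the co-culture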
# In short: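 Values come from bidirectional fitting relative to DMSO of MMP-9 levels, which were measured by ELISA. Measurements were taken 24 h after chemical dosing of a keratinocyte and foreskin fibroblast co-culture.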
# [12] = read-out: urokinase plasminogen activator (uPA), PLAU (gene 5328); test: BSK_KF3CT_uPA: BioMAP Diversity Plus: KF3CT Assay for urokinase plasminogen activator (uPA) Biomarker Activity (AID 2283075); details: primary human keratinocytes with fibroblasts; actives raise or lower the signal
# In short: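 Values derive from bidirectional fitting against DMSO controls. Keratinocyte/foreskin fibroblast co-cultures received chemical; 24 h later uPA was detected by ELISA, with SRB total-protein staining in parallel wells for overt cytotoxicity.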
# CD40, CD40 (gene 958) = test: BSK_LPS_CD40: BioMAP Diversity Plus: LPS Assay for CD40 Biomarker Activity (AID 2283076); details: primary human HUVEC with PBMC; actives raise or lower the signal
# In short: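 CD40 signal, measured by ELISA, is fitted in both directions relative to DMSO vehicle. The system is an LPS-driven human vascular primary co-culture of endothelial cells and PBMC, sampled 24 h after compound addition.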
# [13] = read-out: E-selectin (Homo sapiens) (UniProt P16581); test: BSK_LPS_Eselectin: BioMAP Diversity Plus: LPS Assay for Eselectin Biomarker Activity (AID 2283077); details: primary human HUVEC with PBMC; actives raise or lower the signal
# In short: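 Signal of E-selectin, detected by ELISA, served as the endpoint; cells were umbilical vein endothelium with PBMC, read 24 h after treatment. DMSO defined baseline, and both increases and decreases were fitted.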
# [14] = read-out: Interleukin-8 (IL8), CXCL8 (gene 3576); test: BSK_LPS_IL8: BioMAP Diversity Plus: LPS Assay for Interleukin-8 (IL8) Biomarker Activity (AID 2283078); details: primary human HUVEC with PBMC; actives raise or lower the signal
# In short: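 Endothelial cells and PBMC from human donors are co-cultured, treated with chemicals and LPS, then assayed for IL-8 by ELISA after 24 h. Parallel SRB staining (0.1% SRB after 10% TCA fixation, 560 nm) flags cytotoxicity.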
# [15] = BSK_LPS_SRB: Viability Assessment in the BioMAP Diversity Plus: LPS Assay (AID 2283079); details: primary human HUVEC with PBMC;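 further: total protein by sulforhodamine B absorbance as a cytotoxicity measure; measured one day after compound addition; fitted in both directions against DMSO so loss or gain of signal counts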
# In short: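 Overt cytotoxicity was gauged by sulforhodamine B total-protein staining in a primary human vascular endothelial and mononuclear cell co-culture 24 h post-dosing. Activity was fitted in both directions relative to DMSO.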
# [16] = read-out: Interleukin-1 alpha (IL1a), IL1A (gene 3552); test: BSK_LPS_IL1a: BioMAP Diversity Plus: LPS Assay for Interleukin-1 alpha (IL1a) Biomarker Activity (AID 2283080); details: primary human HUVEC with PBMC; actives raise or lower the signal
# In short: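 Measured: IL-1 alpha via ELISA at 24 h in LPS-activated human umbilical vein endothelium–PBMC co-culture. Baseline: DMSO, bidirectional fitting.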
# [17] = read-out: Monocyte Chemoattractant Protein-1 (MCP1), CCL2 (gene 6347); test: BSK_LPS_MCP1: BioMAP Diversity Plus: LPS Assay for Monocyte Chemoattractant Protein-1 (MCP1) Biomarker Activity (AID 2283081); details: primary human HUVEC with PBMC; actives raise or lower the signal;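 further: secreted MCP-1 protein quantified by ELISA in culture supernatant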
# In short: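 LPS-stimulated HUVEC/PBMC co-culture; chemical, 24 h; MCP-1 by ELISA; bidirectional fit vs DMSO; cytotoxicity via SRB (0.1% stain, 10% TCA fix, 560 nm) in parallel wells.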
# [18] = BSK_LPS_PGE2: BioMAP Diversity Plus: LPS Assay for Prostaglandin E2 (PGE2) Biomarker Activity (AID 2283082); details: primary human HUVEC with PBMC; actives raise or lower the signal;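 further: secreted prostaglandin E2 measured by ELISA in LPS-stimulated co-culture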
# In short: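 Compounds were added to the LPS co-culture of endothelium and PBMC, and PGE2 was measured by ELISA after 24 h. Responses in either direction were fitted with DMSO as baseline.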
# [19] = read-out: Macrophage colony-stimulating factor (MCSF), CSF1 (gene 1435); test: BSK_LPS_MCSF: BioMAP Diversity Plus: LPS Assay for Macrophage colony-stimulating factor (MCSF) Biomarker Activity (AID 2283083); details: primary human HUVEC with PBMC; actives raise or lower the signal
# In short: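 Compound is added to a human vascular primary co-culture of umbilical vein endothelium and blood mononuclear cells. After 24 h, M-CSF is quantified by ELISA. Signal changes are fitted in both directions against DMSO.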
# Sequence of E-selectin (Homo sapiens) (P16581 whole entry, looked up): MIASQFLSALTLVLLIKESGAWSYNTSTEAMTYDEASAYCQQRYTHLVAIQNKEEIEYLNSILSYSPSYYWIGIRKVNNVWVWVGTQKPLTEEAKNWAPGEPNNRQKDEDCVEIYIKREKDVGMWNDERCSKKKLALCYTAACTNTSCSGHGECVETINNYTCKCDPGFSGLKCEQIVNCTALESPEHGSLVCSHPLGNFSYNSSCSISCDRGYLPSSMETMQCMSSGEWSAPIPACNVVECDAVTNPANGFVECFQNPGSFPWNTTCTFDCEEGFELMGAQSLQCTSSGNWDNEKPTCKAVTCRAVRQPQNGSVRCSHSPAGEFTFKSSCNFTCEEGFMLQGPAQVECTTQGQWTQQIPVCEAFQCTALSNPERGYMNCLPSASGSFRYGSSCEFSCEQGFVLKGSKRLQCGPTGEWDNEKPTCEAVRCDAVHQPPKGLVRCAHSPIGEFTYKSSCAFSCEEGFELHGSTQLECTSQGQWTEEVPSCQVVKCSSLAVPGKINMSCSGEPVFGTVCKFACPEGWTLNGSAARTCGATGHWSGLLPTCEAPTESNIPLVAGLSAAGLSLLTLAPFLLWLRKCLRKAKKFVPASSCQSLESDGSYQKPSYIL
structure (smiles),measurement,setting,value
CN1C(=O)N(c2ccccc2Br)Cc2cnc(Nc3ccc4c(c3)OCC(CO)O4)nc21 (stereo not given),AC50,[1],9.31 µM (active)
same,AC50,[2],34.1 µM (active)
same,AC50,[3],3.21 µM (active)
same,outcome,[4],inactive
same,AC50,[5],21.6 µM (active)
same,AC50,[6],16.2 µM (active)
same,AC50,[7],10.4 µM (active)
same,AC50,[8],13.7 µM (active)
same,AC50,[9],15.3 µM (active)
same,AC50,[10],31 µM (active)
same,AC50,[11],6.07 µM (active)
same,AC50,[12],12.4 µM (active)
same,AC50,"CD40, CD40 (gene 958)",7.42 µM (active)
same,AC50,[13],7.07 µM (active)
same,AC50,[14],6.07 µM (active)
same,AC50,[15],4.68 µM (active)
same,AC50,[16],9.1 µM (active)
same,AC50,[17],5.19 µM (active)
same,AC50,[18],3.63 µM (active)
same,AC50,[19],9.88 µM (active)
COc1cc(C(=O)NC2CCN(C)CC2)ccc1Nc1ncc2c(n1)N(C1CCCC1)CC(F)(F)C(=O)N2C,AC50,[1],18.6 µM (active)
same,AC50,[2],2.79 µM (active)
same,AC50,[3],12.2 µM (active)
same,AC50,[4],18.6 µM (active)
same,AC50,[5],32.3 µM (active)
same,AC50,[6],30.8 µM (active)
same,AC50,[7],7.74 µM (active)
same,AC50,[8],28.9 µM (active)
same,AC50,[9],29.8 µM (active)
same,AC50,[10],5.37 µM (active)
same,AC50,[11],18.6 µM (active)
same,AC50,[12],27.1 µM (active)
same,AC50,"CD40, CD40 (gene 958)",10.1 µM (active)
same,AC50,[13],22.6 µM (active)
same,AC50,[14],18.6 µM (active)
same,AC50,[15],8.37 µM (active)
same,AC50,[16],6.03 µM (active)
same,AC50,[17],11.7 µM (active)
same,AC50,[18],5.48 µM (active)
same,AC50,[19],14 µM (active)

# Reference: PubChem BioAssay (EPA / NIEHS)
